High-throughput results: PubChem, National Center for Advancing Translational Sciences (NCATS)
Compounds with a hit are over-represented: about 2.8% of the library has one in this group of screens.
WRN inhibitor – blocks human WRN helicase; Q14191; WRN helicase unwinding, fluorescent forked duplex, kinetic; Potency, µM (titrated, usually from 114 µM), for inactives: top-dose activity change, negative = inhibition, most hits filed as inhibitors; 360,000 compounds, 0.46% hits; AID 651768; note: potency is the fitted concentration of half-maximal effect; % is set by controls: 0 for no effect and ±100 for the full control effect; nearly all actives have a fitted effect of over 55% in size
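Fluorescence dequenching readout, ex 525 nm/em 598 nm, kinetic mode: forked duplex DNA (100 nM final) with adjacent fluorophore and quencher unwound by WRN (20 nM final) with 2 mM ATP. Compound preincubation 15 min, room temperature.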
Pol iota inh – inhibitors of human DNA polymerase iota; Q9UNA4; Pol iota fluorescent replication assay, 10 min; Potency, µM (titrated, usually from 115 µM), inactives show top-dose activity, negative = inhibition, hits mostly inhibitors; 390,000 compounds, 1% hits; AID 588590; note: potency is the fitted concentration of half-maximal effect
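Pol iota at 10 nM preincubated 15 min with compounds at room temperature; reaction started with fluorescent substrate, 50 nM final. Fluorescence read kinetically at 0 and 10 min; buffer-only wells as negative control.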
Pol beta inh – blocks human DNA polymerase beta activity | Pol beta primer extension/strand displacement, fluorescence kinetic | 340,000 compounds, 1.3% hits | AID 485314 | P06746 | Potency, µM (titrated, usually from 114 µM), inactives show at the top dose activity change, negative = inhibition, most hits filed as inhibitors; note: potency is the fitted concentration of half-maximal effect; % is set by controls: 0 for no effect and ±100 for the full control effect
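Enzyme-only controls used 10 nM Pol beta; buffer lacking enzyme served as negative control. Compound preincubated 15 min, then 50 nM substrate added; 0 and 10 min reads at room temperature.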
Pol kappa inh – DNA polymerase kappa (human) inhibition. purified Pol kappa, fluorescent DNA synthesis assay, 10 min. 400,000 compounds, 0.53% hits. Potency, µM (series often up to 107 µM), for inactives: top-dose activity, negative = inhibition, hits mostly inhibitors. Q9UBT6. AID 588579; note: potency is the fitted concentration of half-maximal effect; % is set by controls: 0 for no effect and ±100 for the full control effect
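10 nM Pol kappa was preincubated with compounds for 15 min at room temperature. Reaction started with 50 nM (final) substrate. Fluorescence read kinetically at 0 and 10 min.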
PI5P4Ka inh – PI5P4K alpha (human) kinase inhibition. P48426. PI5P4Kalpha enzyme, ADP-Glo luminescence, 60 min; stronger effect = lower value. max response, %. 330,000 compounds, 1.2% hits; active = max response of -50% or lower; inconclusive = between -30% and -50%; inactive = -30% or higher; note: value at the top dose of about 77 µM; % is set by controls: 0 for no effect and ±100 for the full control effect
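Controls without substrate or without enzyme flank wells where PI5P4Kalpha converts substrate using 5 microM ATP (final). Incubation lasts 60 minutes at room temperature; ADP formed is read by ADP-Glo luminescence.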
POLH inh – inhibitors of human DNA polymerase eta | AID 588591 | Q9Y253 | Potency, µM (top dose mostly 114 µM), inactives show at the highest dose activity change, negative = inhibition, hits mostly inhibitors | recombinant Pol eta, fluorescent DNA replication assay | 390,000 compounds, 1.2% hits; note: potency is the fitted concentration of half-maximal effect; % is set by controls: 0 for no effect and ±100 for the full control effect
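Pol eta at 10 nM preincubated with compounds 15 min at room temperature; reaction started with fluorescent substrate (50 nM final) and read kinetically at 0 and 10 min.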
* hit, by the source's call; ? = inconclusive; . = no result given; [ ] = dose if it differs, or a comment. Unless noted, calls come from the whole dose curve; as a rule, active = well fitted curve in the direction sought with a large enough effect; inconclusive = small, poorly fitted or top-dose-only effect, or another doubt; inactive = no such curve, though single readings can be large; an effect the other way counts as inactive or inconclusive.

SMILES	WRN inhibitor	Pol iota inh	Pol beta inh	Pol kappa inh	PI5P4Ka inh	POLH inh
COC(=O)C[C@H]1c2cc(C(F)(F)F)ccc2S(=O)(=O)N1C1CCCC1	-6%	?	.	?	-10	-8%
O=C(O)c1ccc(NC(=S)NC(=O)c2ccc(-c3ccccc3)cc2)cc1	-34%	43%	16%	-18%	-55*	-29%
COc1ccc(C2NC(=S)N3C(c4ccc(OC)cc4)NC(=S)N23)cc1 (stereo unspecified)	89µM*	?	10%	-10%	-90*	-13%
COC(=O)c1c(NC(=O)/C=C/C(=O)O)sc(C)c1-c1ccc(C(C)C)cc1	10%	21%	-5%	-17%	-7	79µM*
O=C1/C(=C/c2ccc(Br)cc2)Oc2cc(O)ccc21	7%	39%	14µM*	-3%	-24	-24%
O=C(Nc1nnc(S(=O)(=O)N2CCOCC2)s1)c1ccc(Cl)cc1	0%	-4%	1%	2%	-24	-18%
CCNc1nc(N)nc(Oc2ccc(OCC(=O)OC)nn2)n1	.	6%	0%	-10%	.	-13%
CN1CCN(C2=C(Cl)C(=O)C(c3cnc(N4CCCCC4)s3)=C(Cl)C2=O)CC1	?	?	-22%	-23%	-89*	?
CCc1ccc(-c2cc(C)no2)cc1S(=O)(=O)NCc1ccc(OC)cc1	.	4%	-1%	-4%	.	-2%
O=C(O)c1ccc2c(c1)S(=O)(=O)c1ccccc1C2=O	-13%	-20%	-1%	-15%	-74*	-6%
CCCc1cc(=O)oc2c(C)c(OCC(=O)Nc3cccnc3)ccc12	-6%	33%	-13%	-2%	-2	-4%
Cc1ccc(CNC(=O)C(=O)NCC2CCCN2S(=O)(=O)c2cccs2)cc1 (stereo unspecified)	-9%	9%	.	-9%	-5	-3%
CCn1c2ccccc2c2cc(/C=N/NC(=O)c3ccc(O)cc3)ccc21	-19%	?	?	?	-28	?
Cc1[nH]n(-c2ccccc2)c(=O)c1N=Nc1ccc2c(c1)OCCO2	2%	6%	?	-9%	16	1%
CNc1ccc(Br)cc(C(=O)/C=C/c2ccc(OC)cc2)c1=O	-8%[11.6 µM]	?	28µM*	-17%	-25	?
CC1=NN(c2cc(Cl)c(S(=O)(=O)O)cc2Cl)C(=O)C1	-18%	?	.	?	1	22µM*
CC(C)c1noc(-c2ccccc2OCC(=O)Nc2cccc([N+](=O)[O-])c2)n1	.	16%	0%	-6%	.	-18%
O=C(Nc1ccccc1)c1ccc(N2CCN(c3ccccc3)CC2)c(S(=O)(=O)N2CCOCC2)c1	-3%	14%	-11%	-12%	0	-2%
CC(=O)N(C)c1ccc(NC(=S)NC(=O)/C=C/c2ccco2)cc1	-10%[57.1 µM]	-6%	-7%	-21%	-28	-22%
C#CCOCCOCCOCCNc1nc(N2CCN(C(=O)[C@H]([C@@H](C)CC)n3cc(CCC(=O)O)nn3)CC2)nc(N2CCN(C(=O)[C@H](CCCCN)n3cc(CC(C)O)nn3)CC2)n1 (stereo partly specified)	-1%	-43%	.	-6%	-70*	-10%
COc1ccccc1NC(=O)c1cnn(-c2ccccc2)c1-n1cccc1	.	20%	0%	-16%	.	-8%
CCCN1CNc2c(c(=O)[nH]c(=S)n2CCc2ccccn2)C1	.	15%	.	6%	.	.
CCCCOCC1CN(c2ccccc2)C(=O)CS1 (stereo unspecified)	-7%[11.6 µM]	0%	?	-8%	?	20µM*
COC(=O)c1cc(O)cc(OC)c1C(=O)c1c(O)cc(C)cc1O	-6%[11.6 µM]	71µM*	?	?	2	35µM*
COc1ccc(CNC(=O)CCc2nnc3ccc(N4CCC5(CC4)OCCO5)nn23)cc1	0%	-10%	21%	5%	0	1%
SMILES	WRN inhibitor	Pol iota inh	Pol beta inh	Pol kappa inh	PI5P4Ka inh	POLH inh
Cc1ccc(S(=O)(=O)N2CCCCC2C(=O)NCc2ccco2)cc1 (stereo unspecified)	-8%	89µM*	8%	-30%	-13	?
COc1ccc(C(=O)CCC(=O)Nc2cc(Cl)c(O)c(Cl)c2)cc1	-21%	45µM*	28µM*	?	-77*	22µM*
COCCNC(=O)CSc1nc2cc3c(cc2c(=O)n1CCCCCC(=O)NCCc1ccc(OC)c(OC)c1)OCO3	.	41%	-1%	1%[60.1 µM]	.	-19%
O=C(CNCc1cccs1)Nc1ccc(OC(F)(F)F)cc1	-15%	73%	-24%	1%	3	-18%
COc1ccc(CCn2c(NN)nc3c2c(=O)[nH]c(=O)n3C)cc1	-1%	25µM*	8%	-19%	?	89µM*
O=c1cc(-c2ccccc2O)oc2c(O)c(O)ccc12	.	.	.	0.89µM*	.	.
Cc1ccc(-n2nc3c(N4CCC(C(=O)NCc5ccccc5C)CC4)nnc(C)c3c2C)cc1	-15%[11.6 µM]	?	89µM*	2%	5	50µM*
COCCCNC(=O)/C=C/c1ccc(Cl)cc1Cl	1%	9%	21%	1%	-4	-11%
O=C(Cn1sc2ccccc2c1=O)Nc1ccc(Cl)cc1	9%	.	.	.	-82*	-19%
O=S(=O)(c1ccc(-c2ccccn2)s1)N1CCC2(CC1)OCCO2	0%	14%	-1%	-6%	0	4%
NC[C@@H](O)c1ccc(O)c(O)c1	.	.	.	12µM*	.	.
Cc1ccc(C)c(NC(=O)CSc2nc(-c3ccccc3)c(C#N)c(=O)[nH]2)c1	.	?	56µM*	-7%	.	-2%
CC(=O)NC1=NC(=O)/C(=C/c2cn(C(C)=O)nc2-c2ccccc2)S1	-14%[11.6 µM]	22µM*	-13%	-21%	-87*	?
O=C(Nc1ccccc1Sc1ccccc1)c1cnn2c1NC(=C1CC1)C=C2C(F)F	.	-29%	.	-9%	.	.
CC(=O)OCCN(C)c1cc(SC(C)C)c2nonc2c1[N+](=O)[O-]	-1%	171%	-1%	1%	3	-15%
C=C1C=CS(=O)(=O)N(Cc2ccccc2)C1	.	5%	.	-2%	.	.
CCCCCCCCCCCC1=C(O)C(=O)C=C(O)C1=O	-1%	?	.	?	-62*	-1%
CCNC(=O)c1ccc(NS(=O)(=O)c2ccc3[nH]c(=O)[nH]c3c2)cc1	-2%	48%	0%	3%	2	-7%
Cc1cc(-c2sccc2Br)nc(-n2cccc2)n1	-11%	?	-20%	79µM*	20	-15%
